From PubChem BioAssay
PLCb3 inh: human PLC-beta3 inhibitors, primary screen, biochemical, fluorescence. 1-phosphatidylinositol 4,5-bisphosphate phosphodiesterase beta-3 (Homo sapiens), Q01970. Purified PLC-beta3, fluorogenic substrate. inhibition, % at 12.2 µM. actives 0.18% (n = 370,000). AID 720704, 2013;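 also: 0% = median of compound wells on plate and 100% = full blocker control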
PLC-gamma1 inh: PLC-gamma1 enzyme inhibitors, primary screen, biochemical, fluorescence, purified enzyme; fluorogenic substrate; inhibition, % at 12.2 µM; AID 720700, 2013; actives 0.84% (n = 370,000); in the data active = inhibition above about 9.5%
ADAM10 inh: human ADAM10 inhibitors, primary screen, biochemical, QFRET, HTS. Disintegrin and metalloproteinase domain-containing protein 10 (Homo sapiens), O14672. recombinant ADAM10, EDANS/DABCYL FRET peptide cleavage, 3 h. inhibition, % at 7 µM. actives 0.62% (n = 370,000);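 active = inhibition above a per-campaign cutoff equal to the mean of compounds falling between control-based bounds plus 3 SD, cut at about 20% in these data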;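 also: 0% = DMSO wells while the 100% control is not disclosed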
KLK7 zymogen act: proKLK7 zymogen activators, primary screen, biochemical, fluorescence intensity; activation, % at 7 µM; purified proKLK7, EDANS-DABCYL substrate fluorescence; 100% is mature enzyme control, 0% vehicle; actives 0.9% (n = 370,000); Kallikrein-7 (Homo sapiens), P49862;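 active = activation above the mean of all tested compounds plus 3 SD, computed per campaign excluding outliers beyond control limits, cut at about 13% in these data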
Target sequence (P49862 whole entry, looked up): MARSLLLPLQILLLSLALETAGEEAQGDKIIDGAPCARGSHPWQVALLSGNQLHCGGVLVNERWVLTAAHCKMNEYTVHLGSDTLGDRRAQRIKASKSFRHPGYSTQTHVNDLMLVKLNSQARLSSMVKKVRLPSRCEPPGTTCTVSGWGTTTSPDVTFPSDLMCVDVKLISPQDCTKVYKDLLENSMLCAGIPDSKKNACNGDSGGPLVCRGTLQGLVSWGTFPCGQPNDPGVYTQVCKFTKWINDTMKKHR
ADAM17 inh: ADAM17 inhibitors, primary screen, biochemical, QFRET. recombinant ADAM17, EDANS/DABCYL FRET peptide cleavage. inhibition, % at 6.95 µM. actives 0.83% (n = 370,000);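 active = inhibition above the mean of compounds lying between control limits plus 3 SD, set per campaign, cut at about 8.5% in these data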;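 also: 0% = DMSO-only wells as the low control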
PLCgamma1 ctr: PLC-gamma1 enzyme inhibitors, counter-screen for PLC-beta3 inhibitor project, biochemical, fluorescence; shares compounds with PLC-gamma1 inh; purified PLC-gamma1, fluorogenic substrate; inhibition, % at 12.3 µM; actives 3.1% (n = 3,300); AID 743258, 2014; in the data active = inhibition above about 9.5%
PLCb3 confirm: PLC-beta3 inhibitor confirmation, biochemical, fluorescence, purified enzyme | shares compounds with PLC-gamma1 inh | fluorogenic substrate fluorescence | inhibition, % at 12.3 µM | actives 1% (n = 3,300)
An asterisk follows results filed as active; i = inactive; / = not tested or not shown. Only some compounds are listed: those with a hit (about 2.9% of all), similar ones and a draw of the others. Rule as the data show it, unless noted: active = inhibition above about 11%; inactive = the rest.

SMILES	PLCb3 inh	PLC-gamma1 inh	ADAM10 inh	KLK7 zymogen act	ADAM17 inh	PLCgamma1 ctr	PLCb3 confirm
O=C(CN1CCN(C(=O)N2CCCCC2)CC1)Nc1ccc(F)cc1	-1.9	10.8*	-6.2	0.6	-2.5	0.5	-5.8
COc1ccc(-c2nnc(SC(C)C(=O)Nc3nccs3)n2Cc2ccccc2)cc1OC (stereo not drawn)	1.8	9.8*	-110.8	0.1	-0.6	-4.8	-3.5
Cc1nc(N2CCN(C(=O)C3CC3)CC2)c2c3c(sc2n1)CC(C)CC3 (stereo not drawn)	-1.4	-0.2	-42.4	/	-6.3	/	/
CNC(=O)CN1C(=O)CSc2ncccc21	14.1*	3.7	6.3	-0.5	1.1	1.7	1.8
O=C(/C=N/O)Nc1ccc(F)cc1	5.7	9.5*	10.1	0.1	0.2	-5.9	-1.6
CCCCn1nnnc1C(c1ccccc1)N1CCN(c2c(Cl)cncc2Cl)CC1 (stereo not drawn)	3.9	0.6	7.1	0.9	0.9	/	/
CC(=O)NCC(=O)OCN1C(=O)c2ccccc2C1=O	6.0	10.4*	9.2	0.0	2.2	-5.0	0.0
COc1ccccc1-c1cc(C(=O)NC(C)C)no1	-5.9	-6.0	-2.7	-0.3	-8.6	/	/
CN(C)c1ccc(NC(=O)C(=O)NCCOc2ccccc2)cc1	2.2	-1.5	1.6	0.0	-0.6	/	/
CC(=O)Nc1ccc(C2=NN(Cc3nnc(-c4ccccc4)o3)C(=O)SC2)cc1	9.1	10.8*	3.2	0.4	5.8	-3.5	-2.7
CC(O)(c1cccnc1)c1nc(-c2cccc3cccnc23)cs1 (stereo not drawn)	-21.6	-14.8	-29.8	0.9	-14.6	/	/
CCOc1ccc(C(C(=O)NC2CCCC2)N(CCOC)C(=O)CNC(=O)c2ccco2)cc1 (stereo not drawn)	-8.8	-3.1	-0.2	0.4	-6.0	/	/
CCc1cc(=O)oc2c3c(cc(OCC(=O)NCCCn4ccnc4)c12)OC(C)(C)CC3	i	i	i	7.9	i	/	/
O=C(Nc1ccccc1)Nc1nc(-c2ccccc2)cs1	-3.9	0.6	1.3	-0.1	-0.8	/	/
CCOC(=O)N1CCN(C(=O)CN(c2cccc(OC)c2)S(C)(=O)=O)CC1	0.2	-0.1	-8.7	-0.2	-1.0	/	/
O=C1C=C(c2cccc(CO)c2)C[C@@H](c2ccc3c(c2)OCO3)C1	6.3	3.8	4.7	-0.3	3.7	/	/
CCOC(=O)N1CCN(C(=O)c2ccc3c(c2)N(Cc2ccc(F)cc2)CCS3)CC1	i	i	-439.1	9.0	-105.9	/	/
COc1ccc(/C=N/NC(=S)Nc2ccccc2)cc1COc1ccc(F)cc1	15.8*	11.3*	4.4	0.0	4.6	-11.3	-9.6
O=P(Cc1ccccc1)(c1ccccc1)c1ccccc1	5.8	8.0	1.6	-0.6	0.8	/	/
COC(=O)C1=C(C(=O)OC)[C@@H]2N(C)c3ccc(OC)cc3[C@@]23C[C@@H](C(=O)OC)N(C(=O)CC(C)C)C3=N1	7.1	9.6*	8.1	0.2	0.7	-4.0	0.9
O=C(Nc1ccccc1Cl)c1cc(C2CCCN(C(=O)CCc3ccccc3)C2)on1 (stereo not drawn)	3.3	9.8*	0.0	0.0	2.2	-1.0	-0.1
O=C(CN1CCCC1)Nc1ccc(F)cc1	1.5	4.7	7.1	0.4	2.0	/	/
COc1ccc(-c2ccnc3nc(-n4cccc4)nn23)cc1	-125.0	-95.2	-323.8	-1.6	-96.8	/	/
COc1ccc(C(=O)N2CCC(C(=O)Nc3ccc4c(c3)OCCO4)CC2)cc1	12.0*	9.0	10.4	-0.6	6.4	-7.6	-1.6
CCOC(=O)N1CCN(C(=O)C(=O)Nc2ccc3nc4n(c(=O)c3c2)CCCCC4)CC1	2.4	0.6	-13.3	0.2	1.8	/	/
SMILES	PLCb3 inh	PLC-gamma1 inh	ADAM10 inh	KLK7 zymogen act	ADAM17 inh	PLCgamma1 ctr	PLCb3 confirm
O=C(NN1C(=O)CSC1=S)C(=O)NN1C(=O)CSC1=S	-5.9	43.6*	11.7	0.5	4.3	71.3*	-5.0
Cc1ccc(C(=O)NC2CCCCN(Cc3ccccc3C)C2=O)cc1 (stereo not drawn)	1.9	2.5	-2.6	-0.4	1.0	/	/
COc1ccc(-c2nc3ccccc3c(=O)[nH]2)cc1	-11.0	-5.2	0.4	-0.8	-3.2	/	/
O=S(=O)(CS(=O)(=O)c1ccccc1Br)c1ccccc1Br	-0.7	22.1*	-5.4	0.0	-4.6	17.1*	-11.8
CCCN1CCCCC(NC(=O)c2cccs2)C1=O (stereo not drawn)	-0.5	-0.3	-6.7	0.5	-4.8	/	/
Cc1cc(C)nc(N(C#N)CCOc2ccc(Cl)cc2)n1	-0.8	9.8*	2.3	-0.1	-1.9	-6.0	-2.8
C#CCNC(=O)C[C@H]1C[C@@]2(C(=O)OC)C(=C[C@H](COCc3ccccc3)O[C@@H]2C)N(Cc2ccco2)C1=O	0.7	1.8	-0.1	0.0	-2.4	/	/
Cc1ccc(C(=O)Oc2coc(CSc3nnc(NC(=O)C4CC4)s3)cc2=O)cc1C	8.0	10.7*	12.4	-0.5	5.2	0.7	1.4
O=C(CNCCC1=CCCCC1)Nc1ccccc1N1CCCCC1	4.7	11.6*	12.4	0.2	3.8	0.1	-0.9
CC(C)C[C@@H]1COc2cc(Br)ccc2S(=O)(=O)N1Cc1cn(Cc2ccc(C(F)(F)F)cc2)nn1	-13.5	2.5	2.8	0.7	-0.6	/	/
CCC(CC)c1nn2c(N)c(/C=C3\C=Nc4ccccc43)c(=O)nc2s1	3.8	10.0*	-1.7	0.6	-2.1	-48.4	-46.2
COc1ccc(CSc2nnc(C)n2N)cc1[N+](=O)[O-]	-3.5	10.4*	-2.9	0.0	1.6	-3.5	-1.8
Nc1ncnc2c1ncn2[C@@H]1O[C@H](C(=O)Nc2cc(C(F)(F)F)cc(C(F)(F)F)c2)[C@@H](O)[C@H]1O	-0.5	7.7	2.0	-0.8	-4.1	/	/
CC(=O)N(c1ccccc1)c1nnc(-c2cnc(C)cn2)s1	-19.7	-7.6	-11.9	0.2	-4.4	/	/
Cn1c(SCC(=O)NC2(C#N)CCCCC2)nnc1-c1cccnc1	-1.5	12.0*	-0.5	0.3	-0.9	-8.5	-4.9
CC(C)CNC(=O)C1CCN(Cc2ccc(OCc3ccccc3)cc2)CC1	1.1	11.8*	-14.5	0.1	0.1	-6.7	1.8
CC(C)N=C(NC#N)SCc1ccccc1F	-0.8	-2.0	-1.0	-0.3	-5.8	/	/
C=CCn1c(SCCN2C(=O)c3ccccc3C2=O)nc2scc(-c3ccc(F)cc3)c2c1=O	6.3	12.7*	12.9	-0.6	6.5	-3.9	-2.3
Cn1c(=O)[nH]c(=O)c2c1ncn2CCN1CCOCC1	11.4*	4.9	11.3	0.5	4.8	-3.6	-4.3
